Experimental data taken from PubChem BioAssay (NCI).
Compounds without any hit were thinned out: in the full panel of roughly 83,000, 20% have a hit.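 Growth was measured after 48 h exposure to one concentration of compound in 96-well plates. Values under 10 count as active.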 Calls of active or inactive are those of the source.

Experiments:
Assay in all cases: NCI-60 one-dose screen, 48 h (100 = growth as untreated, 0 = no growth, -100 = all killed)
Conditions in all cases: 10 µM unless noted
HCT-15 colon = test system: HCT-15 colon
HT29 colon = test system: HT29 colon
SNB-75 CNS = test system: SNB-75 CNS
SNB-19 CNS = test system: SNB-19 CNS
U251 CNS = test system: U251 CNS
PC-3 prostate = test system: PC-3 prostate
SK-MEL-5 melanoma = test system: SK-MEL-5 melanoma
UACC-62 melanoma = test system: UACC-62 melanoma
LOX IMVI melanoma = test system: LOX IMVI melanoma
SK-MEL-28 melanoma = test system: SK-MEL-28 melanoma
SK-MEL-2 melanoma = test system: SK-MEL-2 melanoma
EKVX NSCLC = test system: EKVX NSCLC
SN12C renal = test system: SN12C renal
UO-31 renal = test system: UO-31 renal
TK-10 renal = test system: TK-10 renal
ACHN renal = test system: ACHN renal
CAKI-1 renal = test system: CAKI-1 renal
A498 renal = test system: A498 renal
CCRF-CEM leukemia = test system: CCRF-CEM leukemia
MOLT-4 leukemia = test system: MOLT-4 leukemia

Measured: growth

CC(=O)Nc1ccc(S(=O)(=O)NC2CCCCC2)cc1
inactive: HCT-15 colon 95.9% | HT29 colon 95.4% | SNB-75 CNS 86.3% | SNB-19 CNS 96.2% | U251 CNS 91% | PC-3 prostate 94.6% | SK-MEL-5 melanoma 98.2% | UACC-62 melanoma 91.4% | LOX IMVI melanoma 95.8% | SK-MEL-28 melanoma 98.3% | SK-MEL-2 melanoma 108% | EKVX NSCLC 95.2% | SN12C renal 91% | UO-31 renal 85.2% | TK-10 renal 90.2% | ACHN renal 91.7% | CAKI-1 renal 98.5% | A498 renal 64.3% | CCRF-CEM leukemia 96.3% | MOLT-4 leukemia 101%

COc1nc(N)nc(-n2c(-c3ccc(C)cc3)nc3ccccc32)c1NCc1ccc(C)cc1
inactive: HCT-15 colon 94.8% | HT29 colon 94.7% | SNB-75 CNS 75.5% | SNB-19 CNS 86.5% | U251 CNS 83% | PC-3 prostate 65.7% | SK-MEL-5 melanoma 96.8% | UACC-62 melanoma 64.4% | LOX IMVI melanoma 87.8% | SK-MEL-28 melanoma 107% | SK-MEL-2 melanoma 99.9% | EKVX NSCLC 94.9% | SN12C renal 90% | UO-31 renal 59.9% | TK-10 renal 98.4% | ACHN renal 93.7% | CAKI-1 renal 40.7% | A498 renal 80.7% | CCRF-CEM leukemia 94.5% | MOLT-4 leukemia 83.3%

COc1ccc(C(=O)c2cc3c(N)c(C(=O)Nc4cccc(Cl)c4)sc3nc2C)cc1
active: HT29 colon -3.3% | SNB-75 CNS -10.1% | SK-MEL-5 melanoma 9.91% | A498 renal -0.876% | CCRF-CEM leukemia 8.14%
inactive: HCT-15 colon 21% | SNB-19 CNS 41.8% | U251 CNS 23% | PC-3 prostate 27.9% | UACC-62 melanoma 39.3% | LOX IMVI melanoma 48.2% | SK-MEL-28 melanoma 65.7% | SK-MEL-2 melanoma 39.8% | EKVX NSCLC 39.4% | SN12C renal 42.7% | UO-31 renal 42.7% | TK-10 renal 49.9% | ACHN renal 49.3% | CAKI-1 renal 44.1% | MOLT-4 leukemia 20.2%

CCC1(CC)NC(=O)c2c(c3ccc(Cl)c(Cl)c3n2C)C1C#N (stereo not given)
active: MOLT-4 leukemia 4.72%
inactive: HCT-15 colon 100% | HT29 colon 100% | SNB-75 CNS 90% | SNB-19 CNS 85% | U251 CNS 96.1% | PC-3 prostate 90.5% | SK-MEL-5 melanoma 89.9% | UACC-62 melanoma 76.1% | LOX IMVI melanoma 99.7% | SK-MEL-28 melanoma 123% | SK-MEL-2 melanoma 115% | EKVX NSCLC 95.5% | SN12C renal 84% | UO-31 renal 70.5% | TK-10 renal 127% | ACHN renal 95.5% | CAKI-1 renal 66.6% | A498 renal 84.9% | CCRF-CEM leukemia 19.4%

CCN(CC)CCCCCCNc1cc(OC)cc2cccnc12
inactive: SNB-75 CNS 75.5% | SNB-19 CNS 95.6% | PC-3 prostate 82.8% | SK-MEL-5 melanoma 68.5% | UACC-62 melanoma 102% | SK-MEL-2 melanoma 114% | EKVX NSCLC 90.1% | SN12C renal 89.4% | UO-31 renal 62.6% | TK-10 renal 130% | ACHN renal 99.6% | CAKI-1 renal 90.4% | A498 renal 63.5%
active: HCT-15 colon -4.8% | HT29 colon -44.8% | U251 CNS 5.33% | LOX IMVI melanoma -60.4% | SK-MEL-28 melanoma -11.8% | CCRF-CEM leukemia -35.6% | MOLT-4 leukemia -57.3%

CC(C)(C)CC(C)(C)Nc1c(-c2ccc3c(c2)OCO3)nc2cnccn12
inactive: HCT-15 colon 84.1% | HT29 colon 80% | SNB-75 CNS 67.5% | SNB-19 CNS 90.9% | U251 CNS 95.6% | PC-3 prostate 67% | SK-MEL-5 melanoma 87.7% | UACC-62 melanoma 66% | LOX IMVI melanoma 94% | SK-MEL-28 melanoma 94.3% | SK-MEL-2 melanoma 95.6% | EKVX NSCLC 80.3% | SN12C renal 92.8% | UO-31 renal 63.1% | TK-10 renal 98.3% | ACHN renal 86.5% | CAKI-1 renal 69.6% | A498 renal 75.6% | CCRF-CEM leukemia 89.1% | MOLT-4 leukemia 69.4%

Cc1ccc(C2CC(c3cccc(Nc4ccncc4)c3)=NN2c2cc(Cl)cc(Cl)c2)cc1 (stereo not given)
inactive: SNB-75 CNS 70.2% | SNB-19 CNS 84.9% | PC-3 prostate 33.8% | SK-MEL-5 melanoma 68.8% | UACC-62 melanoma 99.4% | SK-MEL-2 melanoma 96.4% | EKVX NSCLC 77.3% | SN12C renal 52.4% | UO-31 renal 51.8% | TK-10 renal 72.7% | A498 renal 77.6%
active: HCT-15 colon -65.6% | HT29 colon -7.29% | U251 CNS -48.8% | LOX IMVI melanoma -87.3% | SK-MEL-28 melanoma -72.7% | ACHN renal -61.9% | CAKI-1 renal -38.8% | CCRF-CEM leukemia 7.28% | MOLT-4 leukemia 1.74%

O=c1nc2n(nc1/C=C/c1ccco1)CC(c1ccc(Cl)cc1)=NN2
inactive: HCT-15 colon 135% | HT29 colon 109% | SNB-75 CNS 91.6% | SNB-19 CNS 96.5% | U251 CNS 115% | PC-3 prostate 97.6% | SK-MEL-5 melanoma 99.9% | UACC-62 melanoma 97.6% | LOX IMVI melanoma 113% | SK-MEL-28 melanoma 120% | SK-MEL-2 melanoma 30.3% | EKVX NSCLC 72.1% | SN12C renal 136% | UO-31 renal 64% | TK-10 renal 104% | ACHN renal 122% | CAKI-1 renal 94% | A498 renal 107% | CCRF-CEM leukemia 98% | MOLT-4 leukemia 84.2%

COc1ccccc1Nc1cc(O)c2c(=O)cc(-c3ccccc3)oc2c1
active: SNB-75 CNS -4.79% | CCRF-CEM leukemia 7.29%
inactive: HCT-15 colon 29.3% | HT29 colon 17% | SNB-19 CNS 43.9% | U251 CNS 22.1% | PC-3 prostate 54.5% | SK-MEL-5 melanoma 24.6% | UACC-62 melanoma 35.8% | LOX IMVI melanoma 39.9% | SK-MEL-28 melanoma 56.5% | SK-MEL-2 melanoma 13.7% | EKVX NSCLC 57.4% | SN12C renal 36.6% | UO-31 renal 46.6% | TK-10 renal 66.3% | ACHN renal 50.8% | CAKI-1 renal 41.3% | A498 renal 11.6% | MOLT-4 leukemia 25.9%

Cc1ccccc1C(c1ccccc1)c1ccccc1C
inactive: HCT-15 colon 95.6% | HT29 colon 95.8% | SNB-75 CNS 79.5% | SNB-19 CNS 98.7% | U251 CNS 99.3% | PC-3 prostate 83.2% | SK-MEL-5 melanoma 77.8% | UACC-62 melanoma 100% | LOX IMVI melanoma 94.9% | SK-MEL-28 melanoma 103% | SK-MEL-2 melanoma 101% | EKVX NSCLC 96.3% | SN12C renal 96.8% | UO-31 renal 79.2% | TK-10 renal 100% | ACHN renal 94.2% | CAKI-1 renal 87.6% | A498 renal 83.6% | CCRF-CEM leukemia 83.3% | MOLT-4 leukemia 93.5%

CC(C)(C)CC(C)(C)Nc1c(-c2ccc(C(F)(F)F)cc2)nc2cnccn12
inactive: HCT-15 colon 73.8% | HT29 colon 57.4% | SNB-75 CNS 81.1% | SNB-19 CNS 91.8% | U251 CNS 93% | PC-3 prostate 68.5% | SK-MEL-5 melanoma 90% | UACC-62 melanoma 72.9% | LOX IMVI melanoma 97.6% | SK-MEL-28 melanoma 93.9% | SK-MEL-2 melanoma 91% | EKVX NSCLC 79.4% | SN12C renal 86.1% | UO-31 renal 64.1% | TK-10 renal 102% | ACHN renal 87% | CAKI-1 renal 75.4% | A498 renal 83.8% | CCRF-CEM leukemia 85.8% | MOLT-4 leukemia 68.5%

COc1ccc(C2CC(c3cccc(Nc4ccncc4)c3)=NN2c2ccccc2)cc1 (stereo not given)
inactive: SNB-75 CNS 65.3% | SNB-19 CNS 84.3% | PC-3 prostate 37.3% | SK-MEL-5 melanoma 49.2% | UACC-62 melanoma 97% | LOX IMVI melanoma 28.5% | SK-MEL-2 melanoma 71.7% | EKVX NSCLC 87.2% | SN12C renal 80.6% | UO-31 renal 64.3% | TK-10 renal 68.7% | ACHN renal 69.2% | CAKI-1 renal 51.5% | A498 renal 78% | CCRF-CEM leukemia 30.7% | MOLT-4 leukemia 10.7%
active: HCT-15 colon -22.9% | HT29 colon -3.3% | U251 CNS 8.79% | SK-MEL-28 melanoma -88.3%

CCCCCCCCCCCCCCCC(=O)OC[C@@]1(O)C[C@@]23CC[C@@H]4C(C)(C)[C@H](O)CC[C@@]4(C)[C@@H]2CC[C@H]1C3
inactive: HCT-15 colon 107% | HT29 colon 104% | SNB-75 CNS 99.6% | SNB-19 CNS 96.7% | U251 CNS 107% | PC-3 prostate 100% | SK-MEL-5 melanoma 102% | UACC-62 melanoma 100% | LOX IMVI melanoma 103% | SK-MEL-28 melanoma 110% | SK-MEL-2 melanoma 104% | EKVX NSCLC 100% | SN12C renal 96% | UO-31 renal 92.4% | TK-10 renal 101% | ACHN renal 108% | CAKI-1 renal 94.2% | A498 renal 105% | CCRF-CEM leukemia 100% | MOLT-4 leukemia 101%

O=S(=O)(NCCCNc1nccc(-c2c(-c3ccccc3)nc3occn23)n1)c1ccc(Cl)cc1
inactive: HCT-15 colon 79.8% | HT29 colon 47.5% | SNB-75 CNS 95.6% | SNB-19 CNS 97.8% | U251 CNS 86.6% | PC-3 prostate 72.1% | SK-MEL-5 melanoma 70.3% | UACC-62 melanoma 68.8% | LOX IMVI melanoma 72.7% | SK-MEL-28 melanoma 90% | SK-MEL-2 melanoma 88.3% | EKVX NSCLC 89.1% | SN12C renal 68.2% | UO-31 renal 44.4% | TK-10 renal 102% | ACHN renal 58.3% | CAKI-1 renal 62% | A498 renal 83.1% | CCRF-CEM leukemia 75.5% | MOLT-4 leukemia 68.1%

Fc1ccc2nc3c(cc2c1)CSc1nnc(-c2ccc[nH]c2=S)n1N3
inactive: HCT-15 colon 104% | HT29 colon 108% | SNB-75 CNS 75.8% | SNB-19 CNS 98.1% | U251 CNS 107% | PC-3 prostate 91.5% | SK-MEL-5 melanoma 96.4% | UACC-62 melanoma 91.7% | LOX IMVI melanoma 96.1% | SK-MEL-28 melanoma 102% | SK-MEL-2 melanoma 98.3% | EKVX NSCLC 94.2% | SN12C renal 98.2% | UO-31 renal 82% | TK-10 renal 110% | ACHN renal 94% | CAKI-1 renal 83.8% | A498 renal 92.1% | CCRF-CEM leukemia 98.9% | MOLT-4 leukemia 101%
